Screening data (PubChem BioAssay)
uPA surface inh – qHTS for Inhibitors of Cell Surface uPA Generation; cell surface uPA generation assay, qHTS; Potency, µM (doses to about 38.3 µM), without a hit: at the highest dose activity change, negative = inhibition, usual class: inhibitors; 330,000 compounds, 0.31% hits; active = well fitted inhibition curve with a large enough effect; inconclusive = small, poorly fitted or top-dose-only effect; inactive = no such curve, though single readings can be large or run the other way; tested in mouse RAW 264.7 cells; note: potency is the fitted concentration of half-maximal effect; % is set by controls: 0 for no effect and ±100 for the full control effect; nearly all actives have a fitted effect of over 55% in size
KCNH2 WT inh – qHTS for Inhibitors of KCHN2 3.1: Wildtype qHTS; Voltage-gated inwardly rectifying potassium channel KCNH2 (Homo sapiens), Q12809; U2OS, BacMam KCNH2, thallium flux FluxOr; active compounds read low; activity change, % at 1.84 µM; 340,000 compounds, 0.37% hits;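 active = maximum activity change below -70%; inconclusive = maximum activity change between -70% and -50%; inactive = maximum activity change above -50%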; note: % is set by controls: 0 for no effect and ±100 for the full control effect
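U2OS cells were transduced with wild-type KCNH2 virus (2.03 x 10^8 / mL) for 4 h at room temperature, then cultured overnight at 37 C. Thallium flux was read with FluxOr dye. Rate constants were normalized to DMSO controls.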
S-ASM inh – Inhibitors of Secretory Acid Sphingomyelinase (S-ASM): qHTS; 340,000 compounds, 0.006% hits; Potency, µM (top dose mostly 57.5 µM), without a hit: top-dose activity change, negative = inhibition, most hits filed as inhibitors; Sphingomyelin phosphodiesterase (Homo sapiens), P17405; placental ASM, HMU-PC fluorogenic substrate, 60 min; note: potency is the fitted concentration of half-maximal effect
Target sequence (P17405 47-631 limits assumed): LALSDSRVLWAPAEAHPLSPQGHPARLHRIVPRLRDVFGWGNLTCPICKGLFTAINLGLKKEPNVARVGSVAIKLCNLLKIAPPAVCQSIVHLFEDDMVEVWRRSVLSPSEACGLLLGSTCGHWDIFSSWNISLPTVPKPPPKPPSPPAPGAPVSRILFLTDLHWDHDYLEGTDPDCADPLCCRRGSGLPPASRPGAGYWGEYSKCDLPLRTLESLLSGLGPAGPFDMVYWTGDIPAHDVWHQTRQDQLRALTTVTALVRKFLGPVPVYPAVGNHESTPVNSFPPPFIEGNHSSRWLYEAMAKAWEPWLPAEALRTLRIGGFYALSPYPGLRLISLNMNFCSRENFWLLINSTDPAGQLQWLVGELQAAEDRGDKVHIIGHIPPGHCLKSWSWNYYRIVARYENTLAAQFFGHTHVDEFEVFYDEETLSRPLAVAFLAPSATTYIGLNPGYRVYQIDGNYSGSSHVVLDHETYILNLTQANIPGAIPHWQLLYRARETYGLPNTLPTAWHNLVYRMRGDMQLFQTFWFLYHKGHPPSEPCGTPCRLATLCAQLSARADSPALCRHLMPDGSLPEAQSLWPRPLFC
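Fluorogenic HMU-PC substrate (9 uM final) is turned over by placental ASM in 60 min at 37 C after a 10 min compound preincubation. Reaction ended by alkaline stop (pH 10), with fluorescence read at 386/447 nm.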
p53 reactivator – qHTS assay for re-activators of p53 using a Luc reporter; 320,000 compounds, 0.063% hits; Potency, µM (titrated, usually from 92.2 µM), inactives show at the highest dose activity change, positive = activation, hits mostly activators; H1299 p53-A138V BP100-luciferase reporter, luminescence, 24 h; note: potency is the fitted concentration of half-maximal effect; % of control where 0% means no effect; nearly all actives have a fitted effect of over 45% in size
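H1299 (p53-null), stable ts p53-A138V + BP100-Luc; 1000 cells/well, Opti-MEM/10% FBS; cpd 4 pt, 1:5; 24 h, 37 deg C, 5% CO2; detection reagent 10 min RT; luminescence.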
KCNH2 3.1 block – qHTS for Inhibitors of KCHN2 3.1: Mutant qHTS; Potassium voltage-gated channel subfamily H member 2, brain isoform KCNH2 3.1 (human); U2OS KCNH2 3.1, thallium flux FluxOr; active compounds read low; activity change, % (tested at about 1.8 µM); 340,000 compounds, 0.95% hits;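 active = maximum activity change below -70%; inconclusive = maximum activity change from -70% to -50%; inactive = maximum activity change above -50%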;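 note: thallium influx rate constant from kinetic fluorescence after stimulation buffer; % is set by controls: 0 for no effect and ±100 for the full control effect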
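Channel expression came from 3.1 mutant virus (1.77 x 10^8 /mL) applied to suspended U2OS cells for 4 h. Flux was tracked with FluxOr dye plus Red40 quencher, and kinetic rate constants normalized to controls.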
MmCpn inh – Inhibitors of TCP-1 ring complex (TRiC) of Methanococcus maripaludis (MmCpn): qHTS; Chaperonin Mm-Cpn (Methanococcus maripaludis); purified Mm-Cpn ATPase, ADP Transcreener TR-FRET; 330,000 compounds, 0.031% hits; Potency, µM (top dose mostly 76.9 µM), for inactives: top-dose activity, negative = inhibition, most hits filed as inhibitors; note: potency is the fitted concentration of half-maximal effect; % is set by controls: 0 for no effect and ±100 for the full control effect; nearly all actives have a fitted effect of over 80% in size
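Purified archaeal chaperonin (25 nM final) was preincubated with compound for 10 min at 37°C, then ATP (10 uM final) was added for 30 min at 37°C in Tris pH 7.4/KCl/MgCl2/DTT buffer. ADP was quantified by HTRF Transcreener TR-FRET.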
An asterisk follows results filed as active; u = inconclusive; x = not tested or not shown. Rows were chosen to be rich in hits. Some 1.4% of all compounds tested hit in one or more screens of this group. Unless noted, calls come from the whole dose curve; as a rule, active = well fitted curve in the direction sought with a large enough effect; inconclusive = small, poorly fitted or top-dose-only effect, or another doubt; inactive = no such curve, though single readings can be large; an effect the other way counts as inactive or inconclusive.

SMILES | uPA surface inh | KCNH2 WT inh | S-ASM inh | p53 reactivator | KCNH2 3.1 block | MmCpn inh
CCCn1cc(NC(=O)c2cc(-c3ccccc3)on2)cn1 | x | 30.8 | -0.1% | 17.4% | -0.4 | 0.3%
CCCCSc1cnn(-c2ccccc2)c(=O)c1SCCCC | x | 5.5 | -4.3% | 6.1% | 9.2 | 39.8µM*
CCCCc1ccc(N=N/C(C(=O)Nc2ccc(NC(C)=O)cc2OC)=C(/C)O)cc1 | -5.0% | 5.0 | 22.4µM* | -7.9% | -3.4 | 0.2%
Cc1ccc(CC(=O)N2CCN(c3ccc([N+](=O)[O-])cc3)CC2)cc1 | 1.5% | 5.2 | -9.5% | x | -17.7 | -1.6%
COc1ccc(C2CN=NC23CCc2ccccc2C3=O)cc1 (stereo not given) | 4.47µM* | -2.1 | 2.3% | 6.0% | 1.3 | -0.4%
CN1CCN(c2nc(NCCOC34CC5CC(CC(C5)C3)C4)nc(OCC(F)(F)F)n2)CC1 | 0.4% | 24.2 | -2.6% | -2.9% | -71.2* | 2.3%
Cc1noc(C)c1S(=O)(=O)N1CCN(c2ccccc2)CC1 | -17.0% | -0.1 | -1.7% | -8.1% | 9.1 | 2.0%
CC1CCN(S(=O)(=O)c2ccc(C(=O)NC3CCS(=O)(=O)C3)cc2)CC1 (stereo not given) | 0.5% | -3.4 | -0.2% | -4.4% | -78.9* | 1.3%
O=C(COC(=O)C1CC2CCCC(C1)C2=O)Nc1ccc(Cl)cn1 (stereo not given) | -13.8% | 1.0 | 4.8% | 5.1% | 7.1 | u
Cc1ccc(S(=O)(=O)N2C[C@]3(O)C[C@@H]4C(=O)N(c5ccccc5)C(=O)[C@@H]4C[C@]3(OC(=O)NCc3ccccc3)C2)cc1 | x | -9.1 | x | x | 4.4 | x
COCC#Cc1ccc2c(c1)O[C@@H](CN(C)C(=O)Nc1ccc(OC)cc1)[C@H](C)CN([C@H](C)CO)S2(=O)=O | x | 2.1 | x | x | 7.7 | x
CCNC(=S)NC1CC2CCCC(C1)N2Cc1ccc(C)cc1 (stereo not given) | 4.9% | 15.0 | 7.6% | x | -44.2 | -6.9%
O=C(C=Cc1ccc2c(c1)OCO2)c1ccccc1 | 0.2% | 0.2 | 9.5% | x | -1.7 | x
COc1cc(CN2CCC(CO)(CCOc3ccccc3)CC2)cc(OC)c1 | 6.2% | 18.8 | -0.9% | 2.6% | u | 2.1%
O=C(Nc1ccnn1C1CCN(CCCc2ccccc2)CC1)c1ccccc1Cl | -14.3% | -120.4* | 0.9% | 12.7% | -111.7* | -6.4%
CCCC(=O)N1CCN(c2ccc(NC(=O)c3cc4ccccc4o3)cc2Cl)CC1 | -20.3% | u | -9.0% | -47.0% | -89.7* | -4.7%
O=C(CN1CCN(c2ccc(O)cc2)CC1)NC(c1ccccc1)c1ccccc1 | -9.9% | 25.8 | -0.6% | -15.4% | -22.2 | 2.7%
Cc1cc(OCC(=O)Nc2ccc(CN3CCCCC3)cc2)ccc1Cl | 1.7% | 12.6 | -1.5% | 14.3% | -85.6* | 2.7%
CC(=NCCCn1ccnc1)c1c(C)[nH]n(-c2ccc([N+](=O)[O-])cc2)c1=O | 1.7% | 3.7 | -5.0% | 5.3% | 3.8 | 39.8µM*
N#Cc1ccc(OCC(O)CN2CCC(C(O)(c3ccccc3)c3ccccc3)CC2)cc1 (stereo not given) | 2.1% | -143.8* | -0.2% | 4.2% | -119.7* | -1.9%
FC(F)(F)c1cc(C(F)(F)F)c2ccc(N3CCN(c4ccc(Cl)cc4)CC3)nc2n1 | 0.2% | 1.0 | 2.1% | 3.0% | -89.6* | 0.5%
CC1(S(=O)(=O)O)CC(=O)c2ccccc2C1=O (stereo not given) | 7.94µM* | -13.1 | -0.3% | -8.9% | -6.3 | -0.1%
NNC(=O)c1ccc(OCC2CC(c3ccc(Cl)cc3)=NO2)cc1 (stereo not given) | -3.3% | 1.4 | -6.9% | 4.6% | -27.5 | -11.8%
CC(=O)c1ccc(Oc2cc(C)nc(N3CCOCC3)n2)cc1 | 9.1% | -2.0 | 4.1% | -1.7% | -136.4* | 1.3%
O=C(c1ccc2c(c1)OCO2)C1CCCN(Cc2cccc(C(F)(F)F)c2)C1 (stereo not given) | 0.3% | 26.3 | -2.1% | 7.1% | -9.9 | -3.4%
Cc1[nH]c2ccccc2c1/C=N/NC(=O)c1ccccc1 | 7.7% | -6.7 | -1.5% | 11.3% | 0.4 | 0.8%
